PubChem BioAssay AID588591 (National Center for Advancing Translational Sciences (NCATS), 2011)
Several values for one entry are separate records, joined by “and”; a condition that tells them apart may be missing. Equal entries are not always repeated. Among all 390,000 compounds or so, about 4,700 (1.2%) were called active. A call without a number means that no potency is given here. About 4% were inconclusive and are not listed. The call rests on the fitted dose curve; in most records, active means well fitted inhibition curve with a large enough effect; inconclusive means small, poorly fitted or top-dose-only effect, or another doubt; inactive means no such curve, though single readings can be large or run the other way. The sample as a whole holds a higher share of actives than the screen did.

What follows are compounds tested against DNA polymerase eta (Homo sapiens) (UniProt Q9Y253) (assay: qHTS for Inhibitors of Polymerase Eta). Details: recombinant Pol eta, fluorescent DNA replication assay; series mostly up to 114 µM.
Chain of DNA polymerase eta (Homo sapiens) (Q9Y253 whole entry, looked up): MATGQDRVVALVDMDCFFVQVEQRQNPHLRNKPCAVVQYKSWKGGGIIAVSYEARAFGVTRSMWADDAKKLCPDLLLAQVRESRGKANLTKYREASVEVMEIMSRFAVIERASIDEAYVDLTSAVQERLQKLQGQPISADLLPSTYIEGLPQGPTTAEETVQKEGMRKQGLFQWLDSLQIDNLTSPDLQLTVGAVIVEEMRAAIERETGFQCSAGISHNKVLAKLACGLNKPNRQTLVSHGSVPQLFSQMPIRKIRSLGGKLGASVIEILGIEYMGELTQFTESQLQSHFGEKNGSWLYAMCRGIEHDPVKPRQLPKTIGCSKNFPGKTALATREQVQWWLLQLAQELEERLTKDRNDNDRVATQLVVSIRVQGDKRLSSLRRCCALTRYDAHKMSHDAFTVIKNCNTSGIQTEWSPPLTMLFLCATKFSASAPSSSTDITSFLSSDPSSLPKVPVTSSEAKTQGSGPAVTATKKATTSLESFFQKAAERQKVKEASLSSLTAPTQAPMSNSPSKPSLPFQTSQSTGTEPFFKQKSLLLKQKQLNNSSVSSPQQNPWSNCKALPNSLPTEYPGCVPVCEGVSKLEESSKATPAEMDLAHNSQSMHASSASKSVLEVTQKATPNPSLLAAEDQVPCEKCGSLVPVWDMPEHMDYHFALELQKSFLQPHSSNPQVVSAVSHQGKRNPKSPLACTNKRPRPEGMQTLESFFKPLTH
How it was run: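 Fluorescent replication assay: 50 nM final substrate added after a 15 min room-temperature compound preincubation with 10 nM enzyme. Signal taken at 0 min and again at 10 min.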
Potency means the concentration at half of the fitted maximal effect.

Compound | Potency
CC(C)Cn1c(=O)c2ccccc2n2c(CCC(=O)N3CCN(c4cccc(Cl)c4)CC3)nnc12 | inactive
CC(C)c1ccc2c(c1)c(SC(C)(C)C)c(CC(C)(C)C(=O)O)n2Cc1ccc(Cl)cc1 | 35.5 µM (active) and 25.1 µM (active)
O=C(CN1c2ccccc2S(=O)(=O)c2ccccc21)Nc1cccc(C(F)(F)F)c1 | inactive
COc1cccc(-c2cc(C(=O)Nc3ccc(C)cc3)[nH]n2)c1 | inactive
O=C(Nc1cc(C(F)(F)F)ccc1Cl)c1cc2nc(-c3ccc4c(c3)OCO4)cc(C(F)(F)F)n2n1 | inactive
Cc1ccc2onc(CC(=O)N3CCN(c4ccc(Cl)cc4)CC3)c2c1 | inactive
Cc1ccc(CNC(=O)c2c(O)nc3c(C)cccn3c2=O)cc1 | inactive
CCOc1ccccc1NC(=O)Cc1cccs1 | 44.7 µM (active)
CCN(CC)S(=O)(=O)c1ccc(C(=O)N=c2sc3cccc(OC)c3n2C)cc1 | inactive
CN1C(=O)/C(=C/c2ccco2)SC1=Nc1cccc(C(=O)O)c1 | 35.5 µM (active)
COc1ccc(CNC(=O)c2cc3c(-c4ccccc4F)nn(C)c3s2)c(OC)c1 | inactive
CCCOc1ccc(C2c3c(-c4ccccc4O)n[nH]c3C(=O)N2Cc2cccnc2)cc1 (stereo unspecified) | inactive
Cc1ccc2nc(COc3cccc(NC(=O)Nc4ccc(C)c(Cl)c4)c3)cc(=O)n2c1 | inactive
O=C1CC(c2nnc(Cc3ccc(Cl)cc3)o2)CN1c1ccccc1 (stereo unspecified) | inactive
CC(C)c1c(O)nc(SCCOc2ccc(Cl)cc2)[nH]c1=O | inactive
O=C(Nc1cc(C(F)(F)F)ccc1Cl)c1nc2ccccc2nc1N1CCCCC1 | inactive
Cc1ccccc1NC(=O)c1c(NC(=O)c2ccccc2F)sc2c1CCC(C)C2 (stereo unspecified) | inactive
CCN(CC)CCCC(C)Nc1ccnc2cc(Cl)ccc12 (stereo unspecified) | inactive
O=C(CSc1nc(-c2cccc(F)c2)[nH]c1-c1ccccc1)Nc1ccc2c(c1)OCO2 | inactive
O=c1c2ccccc2n(Cc2cccc(Cl)c2)c(=O)n1Cc1ccccc1 | inactive
CC1CCN(S(=O)(=O)c2ccc3c(ccn3CCC(=O)NCc3ccc(N(C)C)cc3)c2)CC1 | inactive
COc1cc(NC(=O)COC(=O)c2ccc([N+](=O)[O-])s2)cc(OC)c1OC | 50.1 µM (active)
COc1ccc(Cn2c(C(=O)O)c(CNCc3cccc(OC)c3)c3ccc(C)cc32)cc1 | inactive
Cc1cc(C)c2oc(C(=O)Nc3ccc(S(=O)(=O)N4CCCCCC4)cc3)cc(=O)c2c1 | inactive

Compound | Potency
O=C(c1ccc(CS(=O)(=O)c2ccccc2)o1)N1CCN(c2ccccc2)CC1 | 50.1 µM (active)
CC(=O)c1ccc(NC(=O)COc2ccccc2-c2nc(-c3ccccc3)no2)cc1 | inactive
Cc1cccc(NC(=O)C2CC(=O)OC23CCCC3)c1 (stereo unspecified) | 25.1 µM (active)
Cc1cccc(CC(=O)N2CC(=O)Nc3ccc(F)cc3C2c2ccccc2)c1 (stereo unspecified) | inactive
Oc1c(C(c2ccccc2Cl)N2CCOCC2)sc2nc(-c3ccco3)nn12 (stereo unspecified) | inactive
COCCCn1c(SCC(=O)NC2CCCC2)nnc1-c1ccccc1 | inactive
ON=C1/C(=N\O)CC2(C/C1=N/O)OCCO2 | 56.2 µM (active)
COc1ccc(NC(=O)C(=O)NCc2ccco2)cc1 | inactive
Cc1cccc(C(=O)N2c3nc(-c4ccco4)nn3C3(CCCCC3)[C@@H]3CCCC[C@@H]32)c1 | inactive
COc1ccc(-c2nc3c(c(SCC(=O)Nc4ccc(C(=O)O)cc4)n2)Cc2ccccc2O3)cc1 | 7.94 µM (active)
O=c1cc(-c2ccccc2)[nH]c2nc(Cl)ccc12 | inactive
C=CCOC(=O)C1=C(C)NC(SCC(=O)OCC)=C(C#N)C1c1ccc(C)cc1 (stereo unspecified) | 17.8 µM (active)
COc1ccccc1OC(C)C(=O)Nc1ccc(S(=O)(=O)Nc2nccs2)cc1 (stereo unspecified) | inactive
CCOC(=O)c1c(SCC(=O)Nc2cccc(C)c2C)nc(=O)[nH]c1C | inactive
O=Cc1ccc(OCc2cn3ccccc3n2)cc1 | inactive
CCNS(=O)(=O)c1cc(-c2nnc(Nc3cccc(C(F)(F)F)c3)c3ccccc23)ccc1C | inactive
CCCN(CCC)C(=O)C(Cc1ccccc1)NS(=O)(=O)c1ccc2c(c1)c(=O)n(C)c(=O)n2C (stereo unspecified) | inactive
COc1ccc(S(=O)(=O)N2CCN(CC(=O)N3CCOCC3)CC2)cc1OC | inactive
Cc1ccc(S(=O)(=O)n2nc(C)c(S(=O)(=O)N3CCCCCC3)c2C)cc1 | inactive
COc1ccc(-c2nn(CC(=O)NC3CCCC3)c3c2cnc2ccc(F)cc23)cc1 | inactive
CC1CCCN(c2csc3ccc(F)cc3c2=O)C1 (stereo unspecified) | inactive
CCOc1ccc(S(=O)(=O)N(CC(=O)NCCSCc2ccc(C)cc2)c2ccccc2)cc1 | inactive
O=C1c2cccc3cccc(c23)N1CN1CCN(c2ccccn2)CC1 | inactive
O=C(COC(=O)CSc1ccccc1)Nc1ccc(F)cc1F | inactive

Compound | Potency
O=C(COc1ccc2c(C(F)(F)F)cc(=O)oc2c1)Nc1ccc2c(c1)OCCO2 | inactive
O=C(O)c1cccc2c1C(=O)N(C1CCCCC1)C2 | 31.6 µM (active)
CCOc1ccc(Nc2nc(Cc3nnc(SCC(=O)NC4CCCC4)n3C)cs2)cc1 | inactive
CCOc1ccc(NC(=O)c2cc3c(=O)n(Cc4cccs4)ccc3nc2C)cc1 | inactive
COc1ccc(CCNCc2c(C(=O)O)c(C)n(Cc3cccc(C)c3)c2C)cc1OC | inactive
COc1cc(CNCCSc2nnnn2C)ccc1OCc1ccc(Cl)cc1Cl | inactive
COc1ccccc1C(=O)N/C(=C/c1ccc2c(c1)OCO2)C(=O)Nc1cccc(C(=O)O)c1 | inactive
Cc1ccc(CSc2oc(-c3cccs3)nc2S(=O)(=O)c2ccc(C)cc2)cc1 | inactive
Cc1nn(-c2nc(-c3ccccc3)cc(C(F)(F)F)n2)c(C)c1Cl | inactive
Cc1cc(C(=O)OCC(=O)NCc2ccco2)c(C)n1-c1ccccc1 | 14.1 µM (active)
CCOc1ccc(NC(=O)c2ncoc2-c2ccco2)cc1 | inactive
Cc1ccc(Cl)cc1NC(=O)C(C)n1nnc2sc(-c3ccccc3)cc2c1=O (stereo unspecified) | inactive
COc1cccc(CNC(=O)CCC(=O)N2CC3CCCN3c3ccccc32)c1 (stereo unspecified) | inactive
O=C(CCNC(=O)c1ccc([N+](=O)[O-])cc1)Nc1ccccc1N1CCOCC1 | inactive
CCCNC(=O)CCC(=O)N1Cc2ccccc2Oc2ncccc21 | inactive
CCOC(=O)c1sc(NC(=O)CSc2nc(O)c(Cc3ccccc3)c(=O)[nH]2)nc1C | inactive
C=C(C)C(=O)O[C@H]1C/C(C)=C\C(=O)/C=C(\C)[C@H](O)[C@@H]2OC(=O)C(=C)[C@@H]21 | 20 µM (active)
CCOc1ccccc1/C=c1\sc2nc(-c3ccco3)nn2c1=O | 7.94 µM (active)
COc1ccc(Cn2ccnc2SCC(=O)NCc2ccco2)cc1 | inactive
COc1ccc2c(c1)c(N1CCCC1=O)c(C(=O)Nc1ccc(OC)c(Cl)c1)n2C | inactive
C#CCOCCOCCOCCNc1nc(N2CCN(C(=O)C([C@@H](C)CC)n3cc(C(N)COC(=O)C(F)(F)F)nn3)CC2)nc(N2CCN(C(=O)[C@H](CCCCN)n3cc(C(N)CC(C)C)nn3)CC2)n1 (stereo partly specified) | inactive
CCOc1ccccc1CNC(=O)C1CCCN(S(=O)(=O)c2ccc3c(ccn3C)c2)C1 (stereo unspecified) | inactive
Cc1cc(O)c(C(c2ccccc2)N2CCN(c3ccccc3F)CC2)c(=O)n1Cc1ccco1 (stereo unspecified) | inactive
COc1ccc(-c2nc3ccc(C(=O)NCc4ccc(C)cc4)cc3nc2-c2ccc(OC)cc2)cc1 | inactive

Compound | Potency
COc1ccc2oc(C(=O)NCC(Cc3ccccc3)N(C)C)c(C)c2c1 (stereo unspecified) | inactive
CCOc1ccccc1NC(=O)Cn1c(=O)n(Cc2ccccc2)c(=O)c2c(C)c(C(=O)N(C)C)sc21 | inactive
Cc1ccc2nc3c(cc(C(=O)NC4CCCCC4)c(=N)n3C(C)C)c(=O)n2c1 | inactive
CC(C)c1ccc(Cn2c(COc3ccccc3)nc3ccccc32)cc1 | inactive
COc1ccc(OCc2n[nH]c(=S)n2N)cc1 | inactive
Cc1cc(N2C(=O)c3ccc(C(=O)NCc4ccccc4)cc3C2=O)no1 | inactive
Cc1ccc(OCCSc2nc(-c3cccs3)nc3cc(=O)[nH]n23)cc1Cl | 79.4 µM (active)
CCCCN(CCCNC(=O)c1cc(Nc2ccccc2OC)nc2ccccc12)c1ccccc1 | inactive
COc1ccc(C)cc1Nc1nc2ccccc2c2nnc(C)n12 | inactive
Cc1ccc2oc(=O)c3cnn(CC(=O)N4CCN(c5cccc(Cl)c5)CC4)c3c2c1 | inactive
N#Cc1c(N2CCCCC2)nc(N)c2c(N)nc(SCC(=O)O)cc12 | 22.4 µM (active)
O=C(O)c1cccc(N=NN2CCCCCC2)c1 | inactive
COc1ccc(S(=O)(=O)NC(C)c2ccccc2)cc1C(=O)N1CCCCC1 (stereo unspecified) | inactive
Cc1cc(-c2n[nH]c(=S)n2-c2ccc(C)c(C)c2)no1 | inactive
COc1ccc(NC(=O)CSc2nc(NS(=O)(=O)c3ccc(C)cc3)cc(=O)[nH]2)cc1 | inactive
CCOC(=O)C1CCN(C(c2ccc(F)cc2)c2sc3nc(-c4ccco4)nn3c2O)CC1 (stereo unspecified) | inactive
Cn1nc(-c2ccccc2)c(-c2ccccc2)c(C(=O)Nc2ccc(S(N)(=O)=O)cc2)c1=O | inactive
CCOC(=O)C1=C(c2ccc(OC)cc2)C(=O)c2ccccc2C1=O | 89.1 µM (active)
Cc1ccc(S(=O)(=O)/N=C2\C=C(NS(=O)(=O)c3ccc(C)cc3)C(=O)c3ccccc32)cc1 | 79.4 µM (active)
CCOc1cccc(CC(=O)N2CCc3c([nH]c4ccccc34)C2c2ccc(F)cc2)c1OCC (stereo unspecified) | inactive
CCS(=O)(=O)N1CCc2cc(C(=O)NCc3ccc(OC)cc3)ccc21 | inactive
CN(C)S(=O)(=O)c1cccc(-c2nn(-c3ccccc3)cc2/C=C2\SC(=S)N(CC(=O)O)C2=O)c1 | 35.5 µM (active)
CCOc1ccc(N(CC)S(=O)(=O)N2CCCC(C(=O)Nc3ccc(C(C)=O)cc3)C2)cc1 (stereo unspecified) | inactive
Oc1ccc(-c2nc3ccc(Cl)cn3c2Nc2ccc3c(c2)OCO3)cc1 | inactive
